# Screens (PubChem BioAssay)
# Shiga inhibitor: blocks Shiga toxin action in Vero cells. Vero cells, Shiga toxin protein synthesis inhibition reporter. inhibition, % at 38.7 µM. hit rate 9.2% among 290,000; in the data active means inhibition mostly above about 28%, no sharp cut-off; inactive means mostly below about 43%; further: 0% is about no effect
# Pf growth 48h: inhibits P. falciparum growth in the first generation, 48 h; Potency, µM (series often up to 28.7 µM), for inactives: at the highest dose activity change, negative = inhibition, most hits filed as inhibitors; P. falciparum luciferase growth in erythrocytes, 48 h; hit rate 5.9% among 310,000; AID 504832; further: potency means the concentration at half of the fitted maximal effect; on the % scale 0 is the no-effect control and ±100 the full control effect
#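 Luciferase-expressing P. falciparum in infected erythrocytes (2% hematocrit, 0.1% parasitemia final) in RPMI 1640/0.5% Albumax were exposed to compound for 48 hours at 37 C, 5% CO2; growth read as luminescence.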
# AMA1 RON2 block: disrupts binding of P. falciparum AMA1 to RON2. AlphaScreen AMA1-biotinylated RON2 peptide binding. Potency, µM (titrated, usually from 58.2 µM), for inactives: at the top dose activity change, negative = inhibition, usual class: inhibitors. hit rate 0.2% among 360,000. AID 720542;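 further: potency means the concentration at half of the fitted maximal effect; 0% = vehicle wells and -100% = peptide control; nearly all actives have a fitted effect of over 45% in size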
#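 AMA1 (3D7) with his tag at 25 nM final met compounds first, then biotinylated RON2 peptide at 25 nM; detection used donor plus acceptor beads, 10 µg/mL apiece, read by AlphaScreen after 30 min at room temperature.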
# CHX counter: affects cycloheximide protein synthesis inhibition readout, counter-screen; cell reporter, cycloheximide protein synthesis inhibition counterscreen; max response, %; hit rate 12% among 300,000; AID 2314; in the data active means max response mostly above about 13%, no sharp cut-off; inactive means mostly below about 14%; further: read at 38.3 µM for the half of the compounds with a filed dose; 0% is about no effect
# HCV inhibitor: blocks hepatitis C virus | Huh7.5.1 HCVcc-Cre infection, luciferase reporter, 44 h | Potency, µM (top dose mostly 41.8 µM), for the others: top-dose activity change, negative = inhibition, usual class: inhibitors | hit rate 3.4% among 340,000 | AID 651820; further: potency means the concentration at half of the fitted maximal effect; on the % scale 0 is the no-effect control and ±100 the full control effect
#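 Whole-lifecycle infectious HCVcc-Cre system; cells 1,000/well, compound then virus (~0.5 moi) added 4 h after plating, 44 h culture. Luciferase read 15 sec following 15 min substrate incubation, room temp.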
# Pf growth 96h: P. falciparum growth inhibition at 96 hour, primary screen for plastid delayed-death inhibitors. P. falciparum luciferase reporter growth, 96 h. hit rate 6.9% among 320,000. Potency, µM (doses to about 28.7 µM), without a hit: at the top dose activity change, negative = inhibition, actives largely listed as inhibitors. AID 504834; further: potency means the concentration at half of the fitted maximal effect; on the % scale 0 is the no-effect control and ±100 the full control effect
#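 Delayed-death screen, second-generation endpoint: infected erythrocytes, 2% hematocrit, 0.05% parasitemia final; 96 hours at 37 C, 5% CO2; luciferase detection reagent; luminescence decrease equals reduced growth.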
# Active calls of the source: *; ? = inconclusive; nt = no result shown; ! = not active in a repeat; [ ] = another dose, or the depositor's remark. Hits are enriched below; roughly 21% of the tested compounds scored in any of these assays. Unless noted, the call rests on the fitted dose curve; in most records, active means well fitted curve in the direction sought with a large enough effect; inconclusive means small, poorly fitted or top-dose-only effect, or another doubt; inactive means no such curve, though single readings can be large; an effect the other way counts as inactive or inconclusive.
SMILES,Shiga inhibitor,Pf growth 48h,AMA1 RON2 block,CHX counter,HCV inhibitor,Pf growth 96h
O=C(NC1CC1)c1sc2cc(F)ccc2c1Cl,nt,48%,0%,nt,-14%,59%
CCn1c(C)nc2cc(C(=O)N/N=C/c3ccccc3C)ccc21,133*,-5%,24%,41*,-16%,?
COc1ccccc1-c1cc(C(=O)N2CCCc3ccccc32)no1,72*,42%,-7%,60*,?,?
O=C(Nc1cc(Cl)ccc1-n1cncn1)c1ccc(Br)o1,nt,?,0%,nt,?,29%
CS(=O)(=O)N(CC(=O)N1CCCCCC1)c1cccc(F)c1,nt,18%,10%,-2,19%,?
CCC(=O)Nc1ccc2c(c1)C(=O)c1ccccc1C2=O,76*,342%,-18%,36*,?,256%
O=C(Nc1ccc(F)cc1)c1nc(S(=O)(=O)Cc2ccccc2)ncc1Cl,11,6%,7%,6,8.9µM*,54%
COc1ccc(/C=N/NC(=O)CNS(=O)(=O)c2ccccc2)cc1,nt,-22%,-1%[11.6 µM],nt,-1%,?
CC(CCc1ccccc1)NC(=O)COC(=O)c1cccnc1Cl (configuration not stated),nt,nt,-11%,nt,-23%,nt
CCOC(=O)C1=C(C)N=c2s/c(=C\c3ccc(OCC(=O)O)cc3)c(=O)n2C1c1ccc(Cl)cc1 (configuration not stated),28,9.3µM*,23%,-2,?,1.5µM*
O=C(NNc1ccccc1)c1ccc(Cl)c(Cl)c1,nt,nt,1%,nt,?,nt
Cc1c(C)n(Cc2ccc(F)cc2)c2ccc(C(=O)NCCCN3CCOCC3)cc12,-4,9.3µM*,-23%,-5,?,33%
COc1cc(NC(=O)c2cc3ccccc3cc2O)c(OC)cc1Cl,63*,2.1µM*,-1%,19*,10µM*,1.3µM*
COc1ccc2c(c1)S(=O)(=O)c1ccccc1N2,-4,14%,-10%,-2,-5%,30%
COc1cccc(C(=O)Oc2ccc3ccc(O)cc3c2)c1,nt,72%,-2%,39*,2%,-5%
O=S(=O)(/N=C(/Nc1ccc(Cl)cc1Cl)c1ccccc1)c1cccs1,35,47%,-4%,16,-12%,?
O=C(CSc1nnc(-c2cccs2)n1CC1CCCO1)c1cc2ccccc2o1 (configuration not stated),-12,30%,-2%,9,-13%,12µM*
COc1ccc(NC(=O)C(c2ccc(C#N)cc2)n2c(=O)c(-c3cc4ccccc4[nH]3)nc3ccccc32)cc1 (configuration not stated),nt,nt,29%,nt,nt,nt
O=C(CSc1nccn1Cc1ccco1)Nc1ccccc1C(F)(F)F,21,7%,-15%,28*,18%,-2%
Cc1c(C(=O)NC(C)c2ccccc2)c(-c2ccccc2)nn1-c1ccccc1 (configuration not stated),-5,10µM*,-1%,-5,-2%,?
C[C@@H]1O[C@H](O[C@@H]2C(O)[C@H](O)[C@@H](CO)O[C@H]2Oc2cc(O)c3c(=O)cc(-c4ccc(O)cc4)oc3c2)[C@H](O)[C@H](O)[C@H]1O (some centres not stated),-13,nt,nt,-7,nt,nt
O=c1cc(-c2ccc(F)cc2)[nH][nH]1,4,-11%,25%,0,18%,-24%
COc1ccccc1NC(=O)CN1CCN(C(=O)c2ccco2)CC1,-8,2.1µM*,-3%,-1,-3%,-25%
Cc1nc(N)sc1-c1csc(Nc2cccc(C(=O)O)c2)n1,-9,14%,42%,-1,12%,156%
O=[N+]([O-])c1ccc2cn(-c3ccccc3)nc2c1,52*,253%,-16%,54*,?,323%
SMILES,Shiga inhibitor,Pf growth 48h,AMA1 RON2 block,CHX counter,HCV inhibitor,Pf growth 96h
CC(/C=N/N1CCN(c2ccccn2)CC1)=C\c1ccccc1,47*,105%,-8%,23*,-17%,193%
CCOC(=O)C1=C(N)Oc2ccc3ccccc3c2C1c1cccnc1 (configuration not stated),10,?,29%,-4,7%,9.3µM*
O=C(Nc1ccc(N2CCN(C(=O)c3ccco3)CC2)cc1)c1ccccc1,14,?,3%,12*,-11%,46%
C(=N\Nc1nc(Nc2ccccc2)nc(Nc2ccccc2)n1)/c1ccncc1,-9,0%,-21%,-2,2%,-27%
O=C(Nc1cccc2ccccc12)c1ccc([N+](=O)[O-])o1,31*,?,-1%,31*,?,5.2µM*
Cc1ccccc1NC(=O)C(=O)Nc1ccccc1C,49*,125%,-3%,23*,12%,173%
COc1cc(CNC(=O)c2cc(-c3ccc(F)cc3OC)n[nH]2)cc(OC)c1,nt,nt,-9%,nt,nt,nt
COc1cc(C)ccc1OCC(=O)Nc1ccc2c(c1)OCO2,nt,154%,-2%,nt,?,105%
Cc1ccc(-c2noc(CCC(=O)N3CCN(c4cccc(C(F)(F)F)c4)CC3)n2)cc1,5,-30%,-4%,-2,11µM*!,?
CN(C)c1ccc(C(=O)N2CCN(c3cc(C(F)(F)F)nc4ccccc34)CC2)cc1,28,?,?,-4,?,13µM*
CC1CC(=O)Nc2ccccc2N1S(=O)(=O)c1cccc(Cl)c1 (configuration not stated),-15,1%,1%,-3,-11%,40%
COc1ccc(Nc2nc(N)nc(CSC(=S)N3CCOCC3)n2)cc1,67*,35%,1%,39*,-25%,14%
COc1ccc(/C=N/NC(=O)c2nc(-c3ccccc3)cc(-c3ccccc3)n2)cc1OC,28,?,-6%,-2,?,2.3µM*
O=C(O)c1ccccc1-c1ccccc1C(=O)NCc1ccccc1Cl,-6,29%,6%,-1,11%,0%
CCOc1ccc(CN2CCC(Cc3ccccc3)CC2)cc1,-22,13%,-17%,-3,?,0%
O=C(c1ccccc1)C(CN1CCCC1)c1ccccc1 (configuration not stated),-21,?,6%,-5,?,12µM*
O=C(NCCc1ccc(Cl)cc1)c1cc(-c2ccccn2)nc2ccccc12,0,?,16%,21,?,1%
CCOC(=O)c1c(NC(=O)CSc2nnc(-c3cccc(C)c3)n2CC)sc(C(C)=O)c1C,-9,11%,-13%,-4,3.5µM*,-23%
C/C(=N\NC(=O)c1ccc(Br)cc1)c1cccc(NC(=O)c2cccnc2)c1,70,8%,51%,13,-21%,-10%
CCC(C)[C@H]1CNCCN1CCc1cccc(F)c1 (some centres not stated),nt,-2%,18%,nt,2%,68%
